# System: T1, IKK-epsilon
# T1 construct: gene IKBKE
# Settings: Compound Concentration (nM):1000
# 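Also: KINOMEscan scanMAX binding as percent activity remaining versus control; lower means stronger binding.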
row,SMILES,Percent Control
1,NS(=O)(=O)c1ccc(N/N=C2\C(=O)Nc3ccc(C(=O)NCc4ccncc4)cc32)cc1 [GW300657X],42%
2,C/C(Nc1ccc(S(N)(=O)=O)cc1)=C1/C(=O)Nc2ccccc21 [GW335962X],63%
3,C[C@@H](Oc1cc(-n2cnc3ccc(OC4CCN(C)CC4)cc32)sc1C(N)=O)c1ccccc1Cl [GSK579289A],76%
4,COc1ccc2[nH]c3c4[nH]c5ccc(OC)cc5c4c4c(c3c2c1)C(=O)NC4=O [GW296115X],48%
5,CN1CCN(C(=O)c2ccc(NC(=O)Nc3ccc(N(C)c4ccnc(Nc5ccc(CS(C)(=O)=O)cc5)n4)cc3)cc2)CC1.Cl [GW830263A],38%
6,CCc1ccc(Oc2nccc(-c3c(-c4ccc(F)cc4)ncn3C3CCNCC3)n2)cc1 [SB-242719],56%
7,NS(=O)(=O)c1ccc(N/N=C2\C(=O)Nc3ccc(Cl)cc32)cc1 [GW280670X],72%

# — PMC7826789 (International Journal of Molecular Sciences, 2021)
